FUS yeast rescue: suppressors of FUS proteinopathy in yeast. S. cerevisiae FUS-expressing, growth rescue, OD600, 24 h. Potency, µM (titrated, usually from 76.6 µM), usual class: activators. 0.24% of 390,000 active. AID 1347120;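 also: plate controls were DMSO vehicle for no effect and reference control for full effect; nearly all actives have a fitted effect of over 55% in size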
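Absorbance at 600 nm, taken 24hr after compound addition, measured rescue of FUS-yeast growth at 30C. Induction used 2% galactose with seeding at OD 0.005. Controls: CP55940 from 92uM final, DMSO only.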
gsp ag: gsp mutant agonism | 0.13% of 340,000 active | gsp mutant cells, cAMP HTRF, 30 min | Potency, µM (series often up to 76.9 µM), for the others: top-dose activation (cAMP increase), usual class: activators | AID 624287; active = well fitted activation curve with a large enough effect; inconclusive = small, poorly fitted or top-dose-only effect, or another doubt; inactive = no such curve, though single readings can be large or run the other way; cell line not stated here;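 also: phosphodiesterase inhibitor Ro 20-1724 added with compounds to block cAMP breakdown; nearly all actives have a fitted effect of over 60% in size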
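Cells stably selected in G418 were plated at 2000/well, grown 16-24 hr, then given compounds in DMSO with the PDE inhibitor […] (300 uM solution added) for 30 min at 37C; cAMP was read by HTRF.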
12-LOX inh: ALOX12 (human) lipoxygenase inhibition | P18054 | purified 12hLO, xylenol orange hydroperoxide absorbance | Potency, µM (titrated, usually from 108 µM), without a hit: at the top dose activity change, negative = inhibition, usual class: inhibitors | 1.1% of 580,000 active | AID 1671190; also: % is scaled to controls: 0 for no effect and ±100 for the full control effect
Target sequence (P18054 whole entry, looked up): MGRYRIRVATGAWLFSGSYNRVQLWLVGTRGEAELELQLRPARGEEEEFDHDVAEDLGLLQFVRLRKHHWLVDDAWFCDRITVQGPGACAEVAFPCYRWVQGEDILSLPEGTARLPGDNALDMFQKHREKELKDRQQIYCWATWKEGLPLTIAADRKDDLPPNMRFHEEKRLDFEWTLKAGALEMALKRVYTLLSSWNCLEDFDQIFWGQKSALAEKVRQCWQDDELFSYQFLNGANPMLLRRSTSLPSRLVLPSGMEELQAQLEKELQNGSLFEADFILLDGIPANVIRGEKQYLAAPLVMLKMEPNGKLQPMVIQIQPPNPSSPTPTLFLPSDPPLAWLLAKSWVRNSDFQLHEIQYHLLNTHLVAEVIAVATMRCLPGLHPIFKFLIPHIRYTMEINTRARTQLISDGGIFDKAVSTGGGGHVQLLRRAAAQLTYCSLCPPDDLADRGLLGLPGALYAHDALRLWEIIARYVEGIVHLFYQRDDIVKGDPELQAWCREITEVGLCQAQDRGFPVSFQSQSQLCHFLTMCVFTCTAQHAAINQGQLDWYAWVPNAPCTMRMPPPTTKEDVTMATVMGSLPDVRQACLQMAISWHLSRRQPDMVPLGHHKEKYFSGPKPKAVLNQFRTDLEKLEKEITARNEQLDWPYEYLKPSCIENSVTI
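Purified human 12hLO at 150 nM in 25 mM Hepes, 0.01% Triton X-100, pH 7.0, preincubated 15 min at room temperature with compound. Reaction started with 40 uM arachidonic acid, 30 min at room temperature. Hydroperoxide measured by Fe-xylenol orange, 573/405 nm absorbance ratio.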
Mito fusion yeast: mitochondrial division inhibition or fusion activation; AID 485298; S. cerevisiae fusion-defective mutant growth rescue, CellTiterGlo 48 h; 0.23% of 320,000 active; Potency, µM (doses to about 46.1 µM), for inactives: at the top dose growth rescue (activation), hits mostly activators; also: % of control where 0% means no effect; nearly all actives have a fitted effect of over 45% in size
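Read-out: ATP-based luminescence (CellTiterGlo, 10 min ambient) reporting growth of fusion-defective ts yeast after 48 hours at 37C on glycerol/ethanol YPEG medium in the presence of compound.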
gsp antag: antagonists of gsp mutant (McCune-Albright syndrome). gsp-mutant cells, cAMP HTRF, 30 min. Potency, µM (series often up to 76.9 µM), for inactives: top-dose activity change, negative = inhibition, most hits filed as inhibitors. 0.4% of 340,000 active; calls by dose curve; cell line not stated here;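 also: intracellular cAMP measured with PDE inhibitor Ro 20-1724 present during compound exposure; % is scaled to controls: 0 for no effect and ±100 for the full control effect; nearly all actives have a fitted effect of over 65% in size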
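G418-selected cells were plated in DMEM/10% FBS for 16-24 h at 37C, then treated with compounds plus the PDE inhibitor […] (300 uM solution added) for 30 min at 37C. Intracellular cAMP was measured by HTRF after 30 min lysis at room temperature.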
Active calls of the source: *; ! = not confirmed by another sample; [ ] = remark or other dose. Hits are enriched below; roughly 1.6% of the tested compounds scored in any of these assays. Unless noted, calls follow the shape of the dose curve; as a rule, active = well fitted curve in the direction sought with a large enough effect; inconclusive = small, poorly fitted or top-dose-only effect, or another doubt; inactive = no such curve, though single readings can be large; an effect the other way counts as inactive or inconclusive. Potency is read from the fitted curve at half-maximal effect.

How did CC(=O)N1c2ccc(S(=O)(=O)N3CCC(C(=O)NCCc4ccc(Cl)cc4)CC3)cc2CC1C (stereo not given) do in these assays?
FUS yeast rescue: inactive; gsp ag: inconclusive; 12-LOX inh: 14%; Mito fusion yeast: 3%; gsp antag: 35µM*

What do the screens show for `COc1ccc(C(=O)NC(=S)Nc2ccc(CN3CCOCC3)cc2)cc1Cl`?
FUS yeast rescue: inactive; gsp ag: -20%; 12-LOX inh: 32µM*; Mito fusion yeast: -7%; gsp antag: 2%

How did O=C(NCC(c1cccs1)N1CCOCC1)c1cc2ccccc2o1 (stereo not given) do in these assays?
FUS yeast rescue: inactive; gsp ag: -14%; 12-LOX inh: 4%; Mito fusion yeast: -1%; gsp antag: -23%

What do the screens show for `CCCCCCn1c(-c2cccs2)n[nH]c1=S`?
FUS yeast rescue: inactive; gsp ag: inconclusive; 12-LOX inh: 28µM*; Mito fusion yeast: 5%; gsp antag: inconclusive

What do the screens show for `COc1cc(/C=C/C(=O)OCC(=O)Nc2cc(S(=O)(=O)N3CCCCC3)ccc2C)ccc1O`?
FUS yeast rescue: 25µM*; gsp ag: -8%[15.4 µM]; 12-LOX inh: 2%; Mito fusion yeast: 2%; gsp antag: -28%

Results for CC1CCN(C(=O)c2ccc(NC3=C(Cl)C(=O)N(Cc4ccccc4)C3=O)cc2)CC1 ?
FUS yeast rescue: inactive; gsp ag: -7%; 12-LOX inh: -23%; Mito fusion yeast: inconclusive; gsp antag: inconclusive

What do the screens show for `CCOc1cc(/C=N/NC(=O)COc2ccc(Cl)cc2)ccc1OS(=O)(=O)c1ccccc1`?
FUS yeast rescue: inactive; gsp ag: -9%; 12-LOX inh: 0%; Mito fusion yeast: 13µM*; gsp antag: -12%

Results for O=C(C1CC1)N1CCC2(CC1)NC(=O)N(c1cccc(Cl)c1)N2 ?
12-LOX inh: 1.4µM*

What do the screens show for `O=S(=O)(c1cccc(F)c1)N1CCN(Cc2ncc(-c3ccc(F)cc3)o2)CC1`?
12-LOX inh: -2%

Results for COc1ccccc1N1CCN(C(=O)C2CCCN(S(C)(=O)=O)CCC(=O)NCC2)CC1 (stereo not given) ?
12-LOX inh: 52%

How did COc1cccc(-c2nc3c(c(=O)[nH]c(=O)n3Cc3ccccc3)n2CC2CCCO2)c1 (stereo not given) do in these assays?
12-LOX inh: -73%

What do the screens show for `O=C(Cn1cc(C(F)(F)F)cc(Cl)c1=O)Nc1cc(C(F)(F)F)ccc1Cl`?
12-LOX inh: -13%

What do the screens show for `CCNC(=O)NC(=O)COC(=O)c1sccc1C`?
12-LOX inh: 9%

Results for CCn1c(SCC(=O)c2[nH]c(C)c(C(C)=O)c2C)nnc1-c1ccccc1 ?
FUS yeast rescue: inactive; gsp ag: -3%; 12-LOX inh: 55%; Mito fusion yeast: 1%; gsp antag: 20µM*

Results for Cc1ccc(C(=O)N2CCC3(CC2)NC(=O)N(c2ccc(F)cc2)N3)cc1 ?
12-LOX inh: 3.2µM*

Results for COc1ccc(OC)c(CN2CCCn3nc(C)c(-c4cccnc4N4CCOCC4)c32)c1 ?
12-LOX inh: 24%

Results for O=C(NCc1ccco1)c1ccc2c(c1)N(Cc1c(F)cccc1Cl)C(=O)c1ccccc1S2 ?
FUS yeast rescue: inconclusive; 12-LOX inh: 0%

What do the screens show for `Cc1[nH]c(=O)c(Cc2ccccc2)c(O)c1C#N`?
FUS yeast rescue: inactive; gsp ag: -1%[15.4 µM]; 12-LOX inh: 418%; gsp antag: -2%

How did O=C(CCCCCN1C(=O)[C@@H]2Cc3ccccc3CN2C1=O)Nc1cccc(F)c1 do in these assays?
FUS yeast rescue: inactive; gsp ag: -23%; 12-LOX inh: -10%; Mito fusion yeast: 13µM*; gsp antag: inconclusive

What do the screens show for `Cc1[nH]n(-c2ccccc2)c(=O)c1/C=N/NC(=O)c1cccc(F)c1`?
FUS yeast rescue: inactive; gsp ag: 2%; 12-LOX inh: 35µM*; Mito fusion yeast: 9%; gsp antag: -15%

How did CC(/C=C1\SC(=S)N(NS(=O)(=O)c2ccc(C)cc2)C1=O)=C\c1ccccc1 do in these assays?
FUS yeast rescue: inactive; gsp ag: -1%[15.4 µM]; 12-LOX inh: 16µM*; Mito fusion yeast: 7%; gsp antag: inconclusive

What do the screens show for `Cc1nn(-c2ccc(C(F)(F)F)cc2)c(C)c1[C@@H]1C=C[C@@H](NC(=O)NC(C)C)C1`?
12-LOX inh: 11µM*

How did CCC1(N2CCN(S(=O)(=O)c3ccc(F)c(C)c3)CC2)CCN(C(=O)C(C)C)C1 (stereo not given) do in these assays?
12-LOX inh: 1%

How did CC(C)(C)OC(=O)N1CCC(c2cc(=O)n3[nH]cc(C(=O)Nc4ccc(F)c(Cl)c4)c3n2)CC1 do in these assays?
FUS yeast rescue: inactive; gsp ag: 1%; 12-LOX inh: -19%; Mito fusion yeast: 0%; gsp antag: 2%

How did CCCCNc1nnc(SCc2ncc(-c3ccccc3)o2)s1 do in these assays?
12-LOX inh: 7%

Results for O=C1CN(c2nc(-c3cccnc3)nc3sc4c(c23)CCCC4)CCN1 ?
FUS yeast rescue: inactive; gsp ag: 25µM*; 12-LOX inh: 10%; Mito fusion yeast: 5%; gsp antag: -12%

How did CCCCCn1nc(C(=O)Nc2ccc(OC)c(Cl)c2)c2ccccc2c1=O do in these assays?
12-LOX inh: -29%

Results for COc1cc(N2C(=O)C=CC2=O)c(OC)cc1Cl ?
FUS yeast rescue: inactive; gsp ag: -12%; 12-LOX inh: 16µM*; Mito fusion yeast: -6%; gsp antag: 3%

Results for CN(c1ccccc1)S(=O)(=O)c1cccc(NC(=O)c2cc(=O)c3ccccc3o2)c1 ?
FUS yeast rescue: inactive; gsp ag: 16%; 12-LOX inh: -11%; Mito fusion yeast: 2%; gsp antag: 40µM*

Results for O=S(=O)(O)Sc1ccccc1 ?
FUS yeast rescue: inactive; gsp ag: -4%; 12-LOX inh: inconclusive

Results for COc1ccc(-c2cc(N3CCC(NC(=O)c4ccc(F)cc4F)CC3)n[nH]2)cc1 ?
12-LOX inh: 44%

How did Cc1sc2nc(SCc3ccc(C(=O)O)cc3)n(Cc3ccco3)c(=O)c2c1C do in these assays?
FUS yeast rescue: inactive; gsp ag: -9%[15.4 µM]; 12-LOX inh: 3%; Mito fusion yeast: 17%; gsp antag: 25µM*

How did O=C(Oc1ccc2c(=O)c(Cl)coc2c1)c1cccnc1 do in these assays?
FUS yeast rescue: inactive; gsp ag: -4%; 12-LOX inh: -13%; Mito fusion yeast: 1%; gsp antag: -10%

Results for COC(=O)c1cccc(Oc2nc3c(c(=O)n(C)c(=O)n3C)n2Cc2ccc(C)cc2)c1 ?
FUS yeast rescue: inactive; gsp ag: 7.9µM*; 12-LOX inh: 21%; gsp antag: 10%

Results for CCN(CC)c1ccc(Nc2nc(N3CCOCC3)c3ccccc3n2)cc1 ?
FUS yeast rescue: inactive; gsp ag: -19%; 12-LOX inh: inconclusive; Mito fusion yeast: 13%; gsp antag: 50µM*

Bioassay records as filed in PubChem.
